In publication PMC4336329 (PLoS ONE, 2015):
The campaign covered roughly 310,000 compounds. About 14,000 (4.5%) showed an effect of 50% or more. Effects have a minus sign here. This is one part of a sample in which strong results are shown more often than they occur.

target: human ether-à-go-go-related gene (hERG) potassium channel (human, UniProt Q12809); test: primary screen, population patch clamp on CHO cells stably expressing hERG; higher = less effect of the substance
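Also: peak tail current of the secondary pulse compared with the same well before compound.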

Sequence of human ether-à-go-go-related gene (hERG) potassium channel (Q12809 whole entry, looked up): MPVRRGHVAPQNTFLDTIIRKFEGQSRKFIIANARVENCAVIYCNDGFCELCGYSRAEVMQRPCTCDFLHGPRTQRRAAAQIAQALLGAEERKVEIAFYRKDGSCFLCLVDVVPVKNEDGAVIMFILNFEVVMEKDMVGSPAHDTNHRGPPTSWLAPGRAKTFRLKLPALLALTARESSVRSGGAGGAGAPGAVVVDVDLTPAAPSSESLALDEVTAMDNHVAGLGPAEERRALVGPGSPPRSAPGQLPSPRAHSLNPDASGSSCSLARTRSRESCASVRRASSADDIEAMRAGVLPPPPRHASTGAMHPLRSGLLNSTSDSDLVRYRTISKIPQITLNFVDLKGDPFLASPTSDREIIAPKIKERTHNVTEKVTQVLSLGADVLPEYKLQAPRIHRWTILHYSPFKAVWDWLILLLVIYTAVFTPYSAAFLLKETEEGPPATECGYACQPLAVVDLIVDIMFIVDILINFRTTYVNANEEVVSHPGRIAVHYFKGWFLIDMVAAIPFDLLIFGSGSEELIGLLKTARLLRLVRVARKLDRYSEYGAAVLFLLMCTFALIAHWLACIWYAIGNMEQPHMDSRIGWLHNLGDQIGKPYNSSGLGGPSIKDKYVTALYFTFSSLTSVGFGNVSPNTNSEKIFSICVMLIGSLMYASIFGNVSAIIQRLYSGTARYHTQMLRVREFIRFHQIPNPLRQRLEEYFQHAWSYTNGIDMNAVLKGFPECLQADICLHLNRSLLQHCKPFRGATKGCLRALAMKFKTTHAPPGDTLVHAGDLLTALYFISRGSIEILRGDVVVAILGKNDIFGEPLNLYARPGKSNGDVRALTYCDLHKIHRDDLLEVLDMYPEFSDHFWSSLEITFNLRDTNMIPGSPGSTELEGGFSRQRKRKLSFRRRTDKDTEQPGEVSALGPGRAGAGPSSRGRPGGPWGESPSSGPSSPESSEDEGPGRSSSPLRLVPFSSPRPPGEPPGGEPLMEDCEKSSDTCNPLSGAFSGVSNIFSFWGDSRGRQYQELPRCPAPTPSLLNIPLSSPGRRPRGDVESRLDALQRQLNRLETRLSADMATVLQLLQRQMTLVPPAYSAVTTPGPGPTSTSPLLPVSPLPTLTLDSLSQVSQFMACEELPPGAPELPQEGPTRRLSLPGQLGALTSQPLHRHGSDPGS

Going from CCOc1ccc(CCNc2nc3c(c(=O)n(C)c(=O)n3C)n2CC)cc1OCC to CCOc1ccc2[nH]c(=O)c(C(c3nnnn3C3CCCCC3)N3CCN(CC)CC3)cc2c1 (stereo not shown), the “hERG current change (%, negative = inhibition) at 10uM” value falls from 3.1% to -40.3%.

Compared with CCOC(=O)C1=C(COC(=O)CC(C)c2ccccc2)NC(=O)NC1C (stereo not shown), CCOC(=O)C1(CCOc2ccccc2)CCN(Cc2ccc(C(=O)OC)cc2)CC1 is lower in “hERG current change (%, negative = inhibition) at 10uM” value: -17.8% for the first, -49.9% for the second.

Going from CN1C(=O)C(=Cc2ccc(N3CCCCCC3)cc2)C(=O)N(C)C1=O to COc1ccc(Nc2nc(NCCO)nc(N3CCCC3)n2)cc1, the “hERG current change (%, negative = inhibition) at 10uM” value falls from 13.1% to -38.3%.

Going from COc1cccc(NC(=O)Cc2ccc3ccccc3c2)c1 to COc1ccccc1C(=O)NCCC(=O)Nc1nc2ccccc2[nH]1, the “hERG current change (%, negative = inhibition) at 10uM” value falls from -7.16% to -12.6%.

Going from N#C/C(=C\c1cccc(OCC(=O)O)c1)c1nc2ccccc2[nH]1 to N#C/C(=N\O)c1nc(-c2ccccc2)cs1, the “hERG current change (%, negative = inhibition) at 10uM” value falls from 19.6% to 15.9%.

Going from COc1cc(-c2noc(C)n2)cc(OC)c1OC to CCOC(=O)C1(Cc2cccc(OC)c2)CCN(Cc2cnc(SC)nc2)CC1, the “hERG current change (%, negative = inhibition) at 10uM” value falls from 13.4% to -27%.

Compared with Cc1ccc(S(=O)(=O)NCC(=O)OCC(=O)Nc2cccc(S(=O)(=O)NC3=NCCCCC3)c2)cc1C, O=C(OCc1ccc(Br)cc1)c1cccc(S(=O)(=O)N2CCCC2)c1 is lower in “hERG current change (%, negative = inhibition) at 10uM” value: -1.1% for the first, -6.47% for the second.

First: CC(C)(C)c1ccc(/C=C/C(=O)NCCCn2ccnc2)cc1
Second: O=C(/C=C/c1ccc(Cl)cc1)NCCCn1ccnc1
The “hERG current change (%, negative = inhibition) at 10uM” value of the first is higher: -46.5% for the first, -55.8% for the second.

Compared with O=C(NCCCn1ccnc1)c1ccc(Cl)cc1, Clc1ccc(SCCCCn2ccnc2)cc1 is lower in “hERG current change (%, negative = inhibition) at 10uM” value: -2.72% for the first, -53% for the second.

Going from Clc1ccc(SCCn2ccnc2)cc1 to O=C(/C=C/c1ccc(F)cc1)NCCCn1ccnc1, the “hERG current change (%, negative = inhibition) at 10uM” value falls from -1.48% to -31.9%.

First: COc1ccc(/C=C/C(=O)NCCCn2ccnc2)cc1
Second: O=C(/C=C/c1ccc(Br)cc1)NCCCn1ccnc1
The “hERG current change (%, negative = inhibition) at 10uM” value of the first is higher: -30.9% for the first, -57% for the second.

Compared with O=C(/C=C/c1ccc(Cl)c(Cl)c1)NCCCn1ccnc1, CCOC(=O)C1(CCOC)CCN(Cc2cnc(-c3cccc(C)c3)nc2)CC1 is higher in “hERG current change (%, negative = inhibition) at 10uM” value: -41.7% for the first, -5.81% for the second.

Going from O=C(C#Cc1ccccc1)NCc1ccccc1F to CCOC(=O)C1(CCOc2ccccc2)CCN(Cc2ccc(C#CCCO)cc2)CC1, the “hERG current change (%, negative = inhibition) at 10uM” value falls from -2.39% to -53.3%.

First: CC1(C)CCC(=O)C=C1Nc1ccc(F)c(Cl)c1
Second: CCOC(=O)C1(CCOC)CCN(Cc2ccncc2)CC1
The “hERG current change (%, negative = inhibition) at 10uM” value of the first is lower: 7.56% for the first, 8.26% for the second.

First: CC(C)(C)c1ccc(S(=O)(=O)NCc2ccc(C(=O)NCC3CCCO3)cc2)cc1 (stereo not shown)
Second: CCOC(=O)C1(CCOc2ccccc2)CCN(Cc2ccc(OC)cc2)CC1
The “hERG current change (%, negative = inhibition) at 10uM” value of the first is higher: 13.8% for the first, -75.1% for the second.

Going from CSc1nsc(SC)c1C(N)=O to CCOC(=O)C1(CCOc2ccccc2)CCN(Cc2cnc(SC)nc2)CC1, the “hERG current change (%, negative = inhibition) at 10uM” value falls from 10.6% to -72.2%.

Going from CCOC(=O)C1(CCOc2ccccc2)CCN(Cc2ccncc2)CC1 to CCOC(=O)C1(Cc2ccccc2)CCCN(Cc2ccncc2)C1 (stereo not shown), the “hERG current change (%, negative = inhibition) at 10uM” value rises from -52% to -17.4%.
